Assay outcomes: PubChem BioAssay, National Center for Advancing Translational Sciences (NCATS)
Many of the other results were omitted from the sample, so hits are more common in it than they were.
FBPA Giardia inh = Giardia lamblia aldolase inhibition; A8B2U2; purified Giardia FBPA; Potency, µM (series often up to 59.6 µM), for inactives: at the highest dose activity, negative = inhibition, actives largely listed as inhibitors; actives 0.71% (n = 290,000); AID 2451; also: potency is read from the fitted curve at half-maximal effect; % is scaled to controls: 0 for no effect and ±100 for the full control effect; nearly all actives have a fitted effect of over 55% in size
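Giardia FBPA (40 nM reagent) was preincubated 10 min at RT with compound (up to 57.5 uM final), then substrate plus GAPDH/TPI/NAD/arsenate coupling system with diaphorase/resazurin was added; resorufin fluorescence (525/598 nm) was read after 20 min.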
Tb PYK inh = T. brucei pyruvate kinase inhibition; TbPYK enzyme, Kinase-Glo Plus ATP luminescence, 45 min; Q57TT1; actives 0.12% (n = 410,000); Potency, µM (titrated, usually from 76.8 µM), without a hit: at the top dose activity, negative = inhibition, usual class: inhibitors; AID 624173; also: potency is read from the fitted curve at half-maximal effect; % is scaled to controls: 0 for no effect and ±100 for the full control effect; nearly all actives have a fitted effect of over 50% in size
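Activity of T. brucei pyruvate kinase was followed by Kinase-Glo Plus luminescence after the enzyme reacted 45 min at room temperature with 130 uM ADP (final) and substrate. Test compounds were added before ADP at multiple concentrations.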
LmPK inh = blocks Leishmania mexicana pyruvate kinase activity; Q27686; purified LmPK, Kinase-Glo ATP luminescence, 1 h; Potency, µM (highest dose often 57.5 µM), without a hit: top-dose activity change, negative = inhibition, usual class: inhibitors; actives 0.37% (n = 290,000); AID 1721; also: potency is read from the fitted curve at half-maximal effect; % is scaled to controls: 0 for no effect and ±100 for the full control effect
Target sequence (Q27686 whole entry, looked up): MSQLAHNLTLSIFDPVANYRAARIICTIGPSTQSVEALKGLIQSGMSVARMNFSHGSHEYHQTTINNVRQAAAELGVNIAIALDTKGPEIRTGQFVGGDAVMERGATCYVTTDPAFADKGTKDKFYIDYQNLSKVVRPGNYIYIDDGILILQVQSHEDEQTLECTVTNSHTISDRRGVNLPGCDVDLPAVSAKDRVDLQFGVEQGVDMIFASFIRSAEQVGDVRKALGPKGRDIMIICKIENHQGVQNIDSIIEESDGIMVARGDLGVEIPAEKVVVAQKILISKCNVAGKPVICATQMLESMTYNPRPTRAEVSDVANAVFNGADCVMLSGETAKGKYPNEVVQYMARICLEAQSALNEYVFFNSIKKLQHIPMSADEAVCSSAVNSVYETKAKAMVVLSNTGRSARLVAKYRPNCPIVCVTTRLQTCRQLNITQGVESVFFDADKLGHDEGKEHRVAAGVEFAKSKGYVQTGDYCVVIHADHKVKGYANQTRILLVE
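Pyruvate kinase activity monitored as ATP production (luciferase luminescence). Conditions: 0.1 nM enzyme, 0.5 mM PEP, 0.1 mM ADP, 1 h, RT; normalized against uninhibited and no-enzyme wells.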
CHX counter = counter-screen for Shiga toxin inhibitors: cycloheximide protein synthesis inhibition. actives 12% (n = 300,000). cell reporter, cycloheximide protein synthesis inhibition counterscreen. max response, %. AID 2314; in the data active = max response mostly above about 13%, no sharp cut-off; inactive = mostly below about 14%; also: read at 38.3 µM for the half of the compounds with a filed dose; 0% is about no effect
Sm TGR block = blocks Schistosoma mansoni thioredoxin glutathione reductase. actives 3% (n = 360,000). purified TGR, DTNB reduction, TNB absorbance 405 nm. Q962Y6. Potency, µM (doses to about 114 µM), for inactives: at the top dose activity change, negative = inhibition, most hits filed as inhibitors; also: potency is read from the fitted curve at half-maximal effect; % is scaled to controls: 0 for no effect and ±100 for the full control effect; nearly all actives have a fitted effect of over 60% in size
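Kinetic colorimetric format: TGR-catalysed, NADPH-driven DTNB reduction monitored via TNB absorbance. Enzyme dispensed at 20 nM; compound exposure 15 min at room temperature before reaction start.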
Shiga inhibitor = inhibitors of Shiga toxin in Vero cells; Vero cells, Shiga toxin protein synthesis inhibition reporter; inhibition, % at 38.7 µM; actives 9.2% (n = 290,000); AID 2315; in the data active = inhibition mostly above about 28%, no sharp cut-off; inactive = mostly below about 43%; also: 0% is about no effect
Numbers without * were called inactive; ? = inconclusive; · = no result shown; [ ] = remark or other dose. Unless noted, calls follow the shape of the dose curve; as a rule, active = well fitted curve in the direction sought with a large enough effect; inconclusive = small, poorly fitted or top-dose-only effect, or another doubt; inactive = no such curve, though single readings can be large; an effect the other way counts as inactive or inconclusive.

SMILES	FBPA Giardia inh	Tb PYK inh	LmPK inh	CHX counter	Sm TGR block	Shiga inhibitor
Clc1cccc(-c2cc3nc4c(c(N5CCOCC5)n3n2)CCCC4)c1	-8%	0%	1%	22*	13%	46
COc1ccccc1-c1nc(-c2ccncc2)no1	4%	·	?	32*	8%	79*
CC(C)CCSc1nc2ccccc2[nH]1	-18%	3%	-27%	52*	2%	102*
Cc1ccc(-c2cc3nc4c(c(=O)n3[nH]2)CCCC4)cc1	·	-12%	·	·	·	·
N#Cc1ccc(CN2CCC3(CC2)CCN(C(=O)c2cc(C(F)(F)F)cc(C(F)(F)F)c2)CC3)cc1	-1%	-6%	·	·	·	·
CC1C(C#N)=C(N)OC2=C1C(=O)CC(C)(C)C2 (stereo not drawn)	1%	1%	0%	1	1%[11.4 µM]	21
Clc1ccc(-c2csc(N3CCOCC3)n2)cc1	-3%	-12%	2%	47*	-1%	56*
Cc1nc2ccccc2n1CCOc1ccccc1	-15%	1%	3%	12*	28%	21
O=C1CNC(=O)c2cc(Cl)ccc2N1	·	1%	·	·	·	·
O=C(NCCc1ccccc1)C1Cc2c(-c3ccccc3Oc3ccccc3)ccnc2O1 (stereo not drawn)	·	1%	·	·	·	·
CN(C)/C=N/C(=S)Nc1ccc(Cl)cc1	-1%	4%	-8%	35*	·	65*
O=[N+]([O-])c1ccc(/C=C/c2nc3ccc([N+](=O)[O-])cc3[nH]2)cc1	22%	2%	1%	33*	3%	91*
O=C(NNC(=S)Nc1ccccc1C(F)(F)F)c1ccc(Br)o1	13%	-2%	6%	30*	-10%	101*
C#CCOc1ccc(C2C3=C(CCCC3=O)N(CC(=O)O)C3=C2C(=O)CCC3)cc1Br	4%	-5%	1%	0	40µM*	-2
COc1ccc(N=C2SC(CC(=O)Nc3cccc(Cl)c3)C(=O)N2Cc2ccco2)cc1 (stereo not drawn)	-3%	-11%	3%	37*	-13%	16*
CC(C)[C@H](NC(=O)[C@H](CC(=O)O)NC(=O)CNC(=O)[C@@H](N)CCCN=C(N)N)C(=O)O	-22%	·	·	-4	·	4
COC(=O)C/C=C\[C@@H](C)[C@@H](/C=N\O[C@@H](C)c1cc(-c2c(C)cc(C)cc2C)no1)NS(=O)(=O)c1ccc(C)cc1	0%[12.9 µM]	·	·	·	·	·
CCc1nc2scc(-c3ccccc3)c2c(=O)n1N	4%	-19%	4%	-3	5%	2
Cc1ccc(-n2c(=O)c3ccc(C(=O)NCc4ccccc4Cl)cc3n(CC(=O)Nc3ccc(C)cc3C)c2=O)cc1	·	-3%	·	·	1%	·
O=C(Nc1ccc(OC(F)F)cc1)c1cc[n+]([O-])cc1	10%	2%	-1%	-4	2%	24
COc1ccc(NC(=O)Nc2ccccc2SC)cc1OC	-9%	10%	-4%	20*	4%	48*
COc1ccc(-n2c(-c3ccc(F)cc3)cnc2SCC(=O)NCc2ccco2)cc1	-4%	-3%	1%	49*	7%	103*
CSCc1ccc(C(=O)NCc2ccc(F)cc2)cc1	-3%	-6%	-1%	3	-1%	-52
Clc1ccc(CSc2ncn(-c3ccccc3)n2)cc1	-18%	2%	2%	31*	-6%	-7
Cc1ccc(S(=O)(=O)N(C)C)cc1NC(=O)COC(=O)CN1C(=O)c2ccccc2C1=O	·	4%	·	·	-4%	·
SMILES	FBPA Giardia inh	Tb PYK inh	LmPK inh	CHX counter	Sm TGR block	Shiga inhibitor
CC1=C(C(=O)O)N2C(=O)C(NC(=O)CCCC(=O)O)C2SC1 (stereo not drawn)	6%	-15%	3%	-5	11%	2
COc1cc2ccc(=O)oc2c(OC)c1OC	0%	·	·	·	·	·
O=C(O)/C=C1\NC(=O)c2ccccc21	0%	?	3%	-1	13%	-10
CCOC(=O)C1CCN(c2nc(N)c3c(N)nc(SCC(=O)O)cc3c2C#N)CC1	7.1µM*	-21%	0%	-3	?	-15
COC(=O)c1cc(C)nc(Sc2ccccc2N)n1	-9%	8.9µM*	22%	18*	3%	45*
COc1ccc(/C=N/Nc2ncnc3scc(-c4ccccc4)c23)cc1OC	-13%	-2%	-1%	2	-8%	0
c1ccc(-c2ccc(-c3nccc4ccccc34)[nH]2)cc1	-5%	·	25µM*	29*	23%	14
O=C1/C(=C\c2ccc(-c3ccccc3Cl)o2)SC(=S)N1CC1CCCO1 (stereo not drawn)	0%	-2%	4%	-2	-29%	-16
CCc1ccc(C(c2ccccc2)c2c(C)[nH]c3ccccc23)s1 (stereo not drawn)	·	-9%	·	·	-19%	·
C=CCNC(=O)c1ccccc1NC(=O)C1CC(=O)N(C(C)C)C1 (stereo not drawn)	2%	-5%	14%	-1	18µM*	·
COCCNC(=O)c1cc(-c2cccc(OC)c2)on1	4%	-3%	-16%	42*	0%	74*
CCCc1cc2c(=O)c(-c3ccccn3)coc2cc1OC	8%	-3%	1%	44*	1%	90*
COc1ccc(-c2coc3cc(O)ccc3c2=O)cc1O	0%	-11%	-13%	41*	1%	38*
CC1(C(=O)NCc2cccc(C(F)(F)F)c2)CCN1C1Cc2ccccc2C1 (stereo not drawn)	·	-7%	·	·	·	·
COc1cc(/C=C/c2ccc3cccc([N+](=O)[O-])c3n2)ccc1OCC#N	-3%	1%	-1%	16	-3%	-6
C=C(C)Cc1c(C)nc(-c2ccccc2)[nH]c1=O	3%	-5%	-2%	18*	4%	38*
COC(=O)c1nnn(CC(=O)Nc2cc(F)ccc2F)c1C(=O)OC	·	6%	·	·	4%	·
CC(=S)c1c(C)cc2cc(C)ccn12	-17%	0%	0%	0	18µM*	10
CCN(Cc1ccncc1)Cc1c(O)ccc2ccccc12	?	3%	2%	19	0.71µM*	32
O=C(CC1NCCC[C@H]1O)Cn1cnc2cc(Br)c(Cl)cc2c1=O (stereo partly drawn)	·	3%	·	·	·	·
O=C(NCC(Cl)c1ccc2ccccc2c1)c1c(F)cccc1F (stereo not drawn)	-14%	5%	1%	33*	-5%	9
Cc1ccc2c(COC(=O)c3c(C)noc3C)cc(=O)oc2c1	3%	4%	3%	17	-2%	35
Cc1ccc(C)c(Nc2cc(C(=O)NC3CCCC3)c3ccccc3n2)c1	·	-1%	·	·	-7%	·
CN(C)CCN(C(=O)c1ccc2ccccc2c1)c1nc2ccc(F)cc2s1	?	-12%	7%	18*	3%	57
Cc1sc(NC(=O)CSc2nnc(-c3ccccc3)o2)c(C#N)c1C	7%	-2%	0%	33*	-32%	58*
